# In PubChem BioAssay (Tox21):
# A number with no mark means an inactive call. Records with an inconclusive call do not appear. A call without a number means that no potency is given here. Activity calls are given as the source filed them. Unless noted, calls come from the whole dose curve; as a rule, active = well fitted curve in the direction sought with a large enough effect in the repeat runs; inconclusive = weak or mixed curves; inactive = no such curve, though single readings can be large; an effect the other way counts as inactive or inconclusive.
# Columns and labels:
# [1] = qHTS assay to identify small molecule antagonists of the constitutive androstane receptor (CAR) signaling pathway - cell viability counter screen (AID 1224837); note: nearly all actives have a fitted effect of over 45% in size
# Procedure, shortened: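 Cytotoxicity counter-screen: CellTiter-Fluor fluorescence after 23 h compound exposure (15-point qHTS) in double-stable HepG2-CYP2B6-hCAR cells, with 50 nM CITCO added.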
# [2] = qHTS assay to identify small molecule antagonists of the estrogen related receptor signaling pathway with the pleiotropic PPARgamma coactivator (PGC) from Tox21 10K library - cell viability counter screen (AID 1224840; active = well fitted cell-killing curve with a large enough effect in the repeat runs, not every such curve was filed as active; note: nearly all actives have a fitted effect of over 40% in size)
# Procedure, shortened: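 Counter-screen for cytotoxicity: after 17.5 h compound exposure at 37 C, CellTiter-Fluor reagent added to PGC/ERR cells for 30 min and fluorescence read. Cells were seeded at 2,000 per well 6 h before dosing.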
# [3] = biological target: Thyrotropin receptor (Homo sapiens) (UniProt P16473); assay: qHTS assay to identify small molecule agonists of the thyroid stimulating hormone receptor (TSHR) signaling pathway (AID 1224843; calls by dose curve; note: nearly all actives have a fitted effect of over 45% in size)
# Procedure, shortened: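 Using 15 concentrations per compound in triplicate, cAMP production was monitored in TSHR-HEK293 cells after 30 min compound incubation at RT; HTRF reagents followed, with fluorescence intensity recorded after 1 h.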
# [4] = qHTS assay to identify small molecule agonists of the hypoxia (HIF-1) signaling pathway - cell viability counter screen (AID 1224844; calls by dose curve; note: nearly all actives have a fitted effect of over 50% in size)
# Procedure, shortened: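 Cytotoxicity measured by CellTiter-Glo ATP luminescence in the wells also read for beta-lactamase signal. Cells were HRE-bla ME-180 (2,000/well, 0.5% dialyzed FBS), exposed to compounds for 17 h at 37C.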
# [5] = qHTS assay to identify small molecule agonists of H2AX (AID 1224845; active = well fitted activation curve with a large enough effect in the signal ratio in the repeat runs, not every such curve was filed as active; the % refers to the signal ratio)
# Procedure, shortened: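 Wild-type CHO-K1 cells plated overnight, then exposed 3 hr at 37C to compounds at 15 concentrations (0.76% DMSO). Lysed, then HTRF anti-pH2AX(S139)-cryptate/anti-H2AX-d2 detection after 24 hr at room temperature; emissions 665 and 620 nm.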
# [6] = qHTS assay to identify small molecule agonists of the hypoxia (HIF-1) signaling pathway (AID 1224846; active = well fitted activation curve with a large enough effect in the signal ratio in the repeat runs, not every such curve was filed as active; the % refers to the signal ratio)
# Procedure, shortened: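 Compounds added to ME-180 cells carrying hypoxia-response-element beta-lactamase reporter (0.5% dialyzed FBS, 5 h preplating), 17 h at 37C; agonist activity detected by CCF4-AM B/G FRET read-out.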
# [7] = qHTS assay to identify small molecule agonists of H2AX - cell viability counter screen (AID 1224847; calls by dose curve; note: top concentration of the series differs between compounds; nearly all actives have a fitted effect of over 30% in size)
# Procedure, shortened: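 Cytotoxicity counter screen in wild-type CHO-K1 cells: a 3 hr compound treatment at 37C across 15 concentrations, followed by CellTiter-Glo luminescence to gauge viable cells.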
# [8] = qHTS RealTime-Glo MT Cell Viability Assay in HepG2 cells - 24 hour (AID 1224867); note: nearly all actives have a fitted effect of over 50% in size
# Procedure, shortened: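 Compound treatment began 5 h after plating HepG2 cells (600/well) with NanoLuc luciferase and prosubstrate. Plates stayed at 37 C for 40 h; luminescence was captured at six time points, 0 h through 40 h.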
# [9] = qHTS RealTime-Glo MT Cell Viability Assay in HEK293 cells - 32 hour (AID 1224868); note: nearly all actives have a fitted effect of over 50% in size; note: potency is the fitted concentration of half-maximal effect; for activity change, negative = cytotoxic: top concentration of the series differs between compounds
# Procedure, shortened: (§1)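 Quantitative high-throughput screen of the Tox21 10K library in HEK293: cells and RealTime-Glo reagents plated together, compound added at 5 h, luminescence monitored through 40 h at 37 C.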
# [10] = A CellTox Green Cytotoxicity Assay to monitor cytotoxicity in HEK293 cells - 0 hour (AID 1224869); note: nearly all actives have a fitted effect of over 50% in size
# Procedure, shortened: (§2)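 Fluorescence from a DNA-binding dye excluded by viable cells was measured repeatedly in the same HEK293 wells (600 cells/well) during continuous compound exposure at 37 C. Each assay gives one read point: 0, 8, 16, 24, 32 or 40 h.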
# [11] = qHTS RealTime-Glo MT Cell Viability Assay in HepG2 cells - 40 hour (AID 1224870); note: nearly all actives have a fitted effect of over 50% in size
# Procedure, shortened: (§3)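 HepG2 cells mixed with RealTime-Glo MT reagents (NanoLuc plus cell-permeant prosubstrate) were seeded at 600 cells/well, incubated 5 h at 37 C/5% CO2, then pinned with compounds in DMSO; nonlytic luminescence tracked viability during 40 h treatment.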
# [12] = A CellTox Green Cytotoxicity Assay to monitor cytotoxicity in HEK293 cells - 40 hour (AID 1224871); note: nearly all actives have a fitted effect of over 45% in size
# Procedure, shortened: as §2
# [13] = qHTS RealTime-Glo MT Cell Viability Assay in HEK293 cells - 16 hour (AID 1224872)
# Procedure, shortened: as §1
# [14] = qHTS RealTime-Glo MT Cell Viability Assay in HepG2 cells - 8 hour (AID 1224873); note: nearly all actives have a fitted effect of over 55% in size
# Procedure, shortened: as §3
# [15] = qHTS assay to identify small molecule antagonists of the estrogen related receptor signaling pathway with the pleiotropic PPARgamma coactivator (PGC) from Tox21 10K library (AID 1224841; call rule not given here)
# Procedure, shortened: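 Luminescence (One-Glo, 30 min at room temperature) after 18 h compound treatment at 37 C of PGC/ERR reporter cells plated at 2,000 cells/well and settled 6 h beforehand.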
# [16] = qHTS assay to identify small molecule agonists of the estrogen related receptor signaling pathway with the pleiotropic PPARgamma coactivator (PGC) from Tox21 10K library (AID 1224842); note: nearly all actives have a fitted effect of over 15% in size; note: potency is the fitted concentration of half-maximal effect
# Procedure, shortened: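 PGC/ERR reporter cells (NTP line) were seeded 2,000 per well, rested 6 h at 37 C/5% CO2, then pin-dosed with compounds in DMSO for 18 h at 37 C; luciferase read by One-Glo luminescence after 30 min at room temperature.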
# [17] = qHTS assay to identify small molecule antagonists of the estrogen related receptor (ERR) signaling pathway from Tox21 library (AID 1224848); note: nearly all actives have a fitted effect of over 50% in size
# Procedure, shortened: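 Tox21 10K compounds in DMSO tested for ERR pathway antagonism in NTP's ERR cell line; 18 h, 37 C exposure; ONE-Glo luminescence.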
# [18] = qHTS assay to identify small molecule agonists of the estrogen related receptor (ERR) signaling pathway from Tox21 library (AID 1224849; calls by dose curve; note: nearly all actives have a fitted effect of over 15% in size); conditions: ERR reporter cell line, ONE-Glo luciferase, 18 h; at 92.4 µM (top of the series) unless noted
# Procedure, shortened: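 Luminescent agonist read-out (One-Glo, 30-minute room-temperature incubation) following 18-hour compound treatment at 37 C of the ERR cell line, which had been plated 6 hours before dosing.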
# [19] = biological target: Nuclear receptor subfamily 1 group I member 3 (Homo sapiens) (UniProt Q14994); assay: qHTS assay to identify small molecule antagonists of the constitutive androstane receptor (CAR) signaling pathway (AID 1224838);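 note: HepG2 cells stably expressing hCAR with CYP2B6 luciferase reporter stimulated by CITCO; nearly all actives have a fitted effect of over 40% in size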; note: potency is the fitted concentration of half-maximal effect
# Procedure, shortened: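 Antagonism measured as luciferase signal (ONE-Glo, 30 min, room temperature) in CAR-stimulated cells: HepG2-CYP2B6-hCAR double-stable line exposed 24 hr at 37 C to compound in a 15-point series plus 50 nM CITCO.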
# [20] = biological target: Nuclear receptor subfamily 1 group I member 3 (Homo sapiens) (UniProt Q14994); assay: qHTS assay to identify small molecule agonists of the constitutive androstane receptor (CAR) signaling pathway (AID 1224839);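 note: HepG2 cells stably carrying human CAR and a CYP2B6 luciferase reporter; nearly all actives have a fitted effect of over 15% in size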
# Procedure, shortened: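 Cells were plated and incubated 4 hrs, then dosed with compounds at 15 concentrations. PK11195 was added to 0.75 uM final. After 24 hrs at 37 C, luciferase luminescence was measured.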
# Chain of Thyrotropin receptor (Homo sapiens) (P16473 whole entry, looked up): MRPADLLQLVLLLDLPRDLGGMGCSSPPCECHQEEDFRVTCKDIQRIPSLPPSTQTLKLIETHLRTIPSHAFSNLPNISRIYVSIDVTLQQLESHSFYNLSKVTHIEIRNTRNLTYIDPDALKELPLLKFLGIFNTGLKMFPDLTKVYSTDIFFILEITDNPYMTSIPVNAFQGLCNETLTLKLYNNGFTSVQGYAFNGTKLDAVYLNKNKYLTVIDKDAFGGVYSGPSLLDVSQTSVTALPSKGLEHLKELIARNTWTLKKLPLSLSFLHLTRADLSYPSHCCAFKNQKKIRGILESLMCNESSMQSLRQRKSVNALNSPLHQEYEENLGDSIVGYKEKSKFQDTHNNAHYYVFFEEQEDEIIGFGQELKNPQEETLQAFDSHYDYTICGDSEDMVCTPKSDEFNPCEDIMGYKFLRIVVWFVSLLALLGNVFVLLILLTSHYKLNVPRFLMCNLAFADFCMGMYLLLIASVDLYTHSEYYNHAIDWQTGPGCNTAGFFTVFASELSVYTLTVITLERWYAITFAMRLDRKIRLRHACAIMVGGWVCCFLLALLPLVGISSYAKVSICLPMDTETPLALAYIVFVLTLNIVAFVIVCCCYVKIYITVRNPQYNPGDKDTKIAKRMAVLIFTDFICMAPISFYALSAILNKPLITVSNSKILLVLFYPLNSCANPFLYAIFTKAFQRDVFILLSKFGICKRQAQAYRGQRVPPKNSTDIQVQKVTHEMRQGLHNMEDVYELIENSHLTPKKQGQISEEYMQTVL
# Chain of Nuclear receptor subfamily 1 group I member 3 (Homo sapiens) (Q14994 whole entry, looked up): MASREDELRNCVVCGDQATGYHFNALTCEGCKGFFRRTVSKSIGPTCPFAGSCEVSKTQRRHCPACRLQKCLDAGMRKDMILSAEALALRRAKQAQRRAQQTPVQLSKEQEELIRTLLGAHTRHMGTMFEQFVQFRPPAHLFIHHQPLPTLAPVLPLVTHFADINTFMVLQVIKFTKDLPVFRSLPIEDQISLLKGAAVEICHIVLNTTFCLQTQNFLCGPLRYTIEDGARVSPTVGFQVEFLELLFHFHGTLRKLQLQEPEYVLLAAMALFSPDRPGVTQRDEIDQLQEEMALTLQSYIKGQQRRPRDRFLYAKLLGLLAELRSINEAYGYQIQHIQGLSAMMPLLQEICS
smiles,measurement,setting,value
Cc1c(Cn2ccnc2)c2ccccc2n1CCC(=O)O,Potency,[1],inactive
same,Potency,[2],inactive
same,Potency,[3],inactive
same,Potency,[4],inactive
same,Potency,[5],inactive
same,outcome,[6],inactive
same,Potency,[7],inactive
same,Potency,[8],inactive
same,Potency,[9],inactive
same,Potency,[10],inactive
same,Potency,[11],inactive
same,Potency,[12],inactive
same,Potency,[13],inactive
same,Potency,[14],inactive
O=C(CC(=O)c1ccccc1)c1ccccc1,Potency,[1],inactive
same,Potency,[2],inactive
same,Potency,[15],inactive
same,Potency,[16],29.3 µM (active)
same,Potency,[3],inactive
same,Potency,[4],inactive
same,outcome,[6],inactive
same,Potency,[17],inactive
same,"activity change, positive = activation",[18],58.5% (active)
same,Potency,[8],inactive
same,Potency,[9],inactive
same,Potency,[10],inactive
same,Potency,[11],inactive
same,Potency,[12],inactive
same,Potency,[13],inactive
CCCC(C)C,Potency,[1],inactive
same,Potency,[2],inactive
same,Potency,[3],inactive
same,Potency,[4],inactive
same,Potency,[5],inactive
same,outcome,[6],inactive
same,Potency,[7],inactive
same,Potency,[8],inactive
same,Potency,[10],inactive
same,Potency,[11],inactive
same,Potency,[12],inactive
same,Potency,[14],inactive
NC[C@H]1O[C@H](O[C@H]2[C@H](O)[C@@H](O[C@H]3O[C@H](CO)[C@@H](O)[C@H](N)[C@H]3O)[C@H](N)C[C@@H]2N)[C@H](O)[C@@H](O)[C@@H]1O,"activity change, negative = cytotoxicity",[1],2.42% [at 8.39 µM]
same,"viability change, negative = cytotoxic",[2],5.71% [at 8.39 µM]
same,activation,[16],1.17% [at 8.39 µM]
same,activation,[3],-0.345% [at 8.39 µM]
same,"activity change, negative = cytotoxicity",[4],-8.41% [at 6.97 µM]
same,activation (H2AX phosphorylation),[5],-0.622% [at 14 µM]
same,"activity, negative = inhibition",[17],17.9% [at 8.39 µM]
same,"activity change, positive = activation",[18],8.77% [at 8.39 µM]
same,"activity change, negative = cytotoxicity",[8],-0.929% [at 6.97 µM]
same,"activity change, negative = cytotoxic",[9],12.4% [at 6.97 µM]
same,cytotoxicity,[10],6.99% [at 6.97 µM]
same,"activity change, negative = cytotoxic",[11],-6.23% [at 6.97 µM]
same,cytotoxicity increase,[12],9.35% [at 6.97 µM]
same,"activity change, negative = cytotoxicity",[13],8.96% [at 6.97 µM]
same,"viability change, negative = cytotoxic",[14],5.97% [at 6.97 µM]
CCCCCC(CO)CCC (configuration not stated),Potency,[1],inactive
same,Potency,[2],inactive
same,Potency,[15],inactive
same,Potency,[16],inactive
same,Potency,[4],inactive
same,Potency,[5],inactive
same,outcome,[6],inactive
same,Potency,[7],inactive
same,Potency,[17],inactive
same,"activity change, positive = activation",[18],2.67%
same,Potency,[8],inactive
same,Potency,[9],inactive
same,Potency,[10],inactive
same,Potency,[11],inactive
same,Potency,[12],inactive
same,Potency,[13],inactive
same,Potency,[14],inactive
CC(=O)c1ccc2c(c1)[C@H](NC(=O)c1ccc(F)cc1)[C@@H](O)C(C)(C)O2,Potency,[19],inactive
same,Potency,[20],inactive
same,Potency,[2],inactive
same,Potency,[3],inactive
same,Potency,[5],inactive
same,outcome,[6],inactive
same,Potency,[8],inactive
same,Potency,[9],inactive
same,Potency,[10],inactive
same,Potency,[11],inactive
same,Potency,[12],inactive
same,Potency,[13],inactive
same,Potency,[14],inactive
CC(C)(Oc1ccc(Cl)cc1)C(=O)OCCCOC(=O)C(C)(C)Oc1ccc(Cl)cc1,Potency,[1],inactive
same,Potency,[4],inactive
same,outcome,[6],inactive
same,Potency,[7],inactive
same,Potency,[8],inactive
same,Potency,[9],inactive
same,Potency,[10],inactive
same,Potency,[11],inactive
same,Potency,[12],inactive
same,Potency,[14],inactive
COCCCCCCCCOCCC[Si](C)(O[Si](C)(C)C)O[Si](C)(C)C,Potency,[19],48.6 µM (active)
same,Potency,[20],inactive
same,Potency,[4],inactive
same,Potency,[5],inactive
same,outcome,[6],inactive
same,Potency,[8],inactive
same,Potency,[9],3.89 µM (active)
same,Potency,[10],inactive
same,Potency,[11],inactive
same,Potency,[14],inactive
CCCCCCCCCCCCCCCCCBr,"activity change, negative = cytotoxicity",[1],0.897% [at 19 µM]
same,"viability change, negative = cytotoxic",[2],2.64% [at 19 µM]
same,"activity change, negative = cytotoxicity",[4],2.27% [at 15.8 µM]
same,activation (H2AX phosphorylation),[5],-1.13% [at 31.6 µM]
same,activation,[6],-0.885% [at 15.8 µM]
same,"activity change, negative = cytotoxicity",[7],1.9% [at 31.6 µM]
same,"activity change, negative = cytotoxicity",[8],0.544% [at 15.8 µM]
same,"activity change, negative = cytotoxic",[9],6.52% [at 15.8 µM]
same,cytotoxicity,[10],-0.244% [at 15.8 µM]
same,"activity change, negative = cytotoxic",[11],11.3% [at 15.8 µM]
same,cytotoxicity increase,[12],-9.92% [at 15.8 µM]
same,"activity change, negative = cytotoxicity",[13],-1.86% [at 15.8 µM]
same,"viability change, negative = cytotoxic",[14],-6.16% [at 15.8 µM]
OC(CCN1CCCCC1)(c1ccccc1)C1CCCCC1 (configuration not stated),Potency,[20],inactive
same,Potency,[2],inactive
same,Potency,[15],inactive
same,Potency,[16],inactive
same,Potency,[4],inactive
same,Potency,[17],inactive
same,"activity change, positive = activation",[18],2.3% [at 42.5 µM]
same,Potency,[8],inactive
same,Potency,[10],inactive
same,Potency,[11],inactive
same,Potency,[12],inactive
same,Potency,[13],inactive
same,Potency,[14],inactive
